Among the test systems are HCT-15 colon; HT29 colon; SNB-75 CNS; SNB-19 CNS; U251 CNS; PC-3 prostate; SK-MEL-5 melanoma; UACC-62 melanoma; LOX IMVI melanoma; SK-MEL-28 melanoma; SK-MEL-2 melanoma; EKVX NSCLC; SN12C renal; UO-31 renal; TK-10 renal; ACHN renal; A498 renal; CCRF-CEM leukemia; MOLT-4 leukemia; SR leukemia.
Holding throughout (experiment): NCI-60 one-dose screen, 48 h (100 = growth as untreated, 0 = no growth, -100 = all killed)
What all share (conditions): 10 µM unless noted

Data on seven compounds can be found in PubChem BioAssay (NCI).

The panel holds about 83,000 compounds, 20% with a hit somewhere; the sample as a whole holds those more often.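 Single-concentration screen, 48 h exposure, 96-well plates. Endpoint: percent growth. Below 10 = active.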 A number with no mark means an inactive call. Calls of active or inactive are those of the source.

Turning to `Cc1c(O)c(=O)ccn1-c1nc2ccccc2s1`, the growth was 38.2% with HCT-15 colon; 93.8% in the experiment with HT29 colon; 95.7% with SNB-75 CNS; 110% in the experiment on SNB-19 CNS; 84.1% with U251 CNS; 90.4% in the experiment with PC-3 prostate. In addition, the growth was 96.2% in the experiment on SK-MEL-5 melanoma; 98.3% in the experiment with UACC-62 melanoma; 86.7% with LOX IMVI melanoma; 107% in the experiment with SK-MEL-28 melanoma; 90.5% with SK-MEL-2 melanoma; 45.3% in the experiment on EKVX NSCLC. Also, the growth was 98.9% in the experiment on SN12C renal; 47.6% in the experiment with UO-31 renal; 91.2% in the experiment on TK-10 renal; 60.6% in the experiment with ACHN renal; 95.8% in the experiment on A498 renal; 82.7% with CCRF-CEM leukemia. The growth in the experiment on MOLT-4 leukemia is 103%; in the experiment with SR leukemia, 91.3%.

Regarding `O=C1CC23OC(C(O)c4ccccc4N12)C1C(c2ccccc2)=NOC13` (stereo not given), the growth in the experiment with HCT-15 colon is 29.7%; in the experiment on HT29 colon, 13.9%; in the experiment with SNB-75 CNS it was 33.4%; with SNB-19 CNS, 44%; with U251 CNS it was 40.2%; in the experiment on PC-3 prostate, 50%. The growth is 31.7% with SK-MEL-5 melanoma; 28.2% in the experiment on UACC-62 melanoma; 37.8% with LOX IMVI melanoma; 64.1% in the experiment with SK-MEL-28 melanoma; 40.8% with SK-MEL-2 melanoma; 57.7% with EKVX NSCLC. Moreover, the growth in the experiment with SN12C renal is 42.9%; in the experiment on UO-31 renal, 45.1%; in the experiment on TK-10 renal, 102%; in the experiment with ACHN renal, 52.7%; with A498 renal, 71%; in the experiment with CCRF-CEM leukemia, 68.3%. Besides, the figures for the growth with MOLT-4 leukemia and in the experiment with SR leukemia were 37.2% and 22.2%, respectively.

As for `Cc1c(Br)cccc1NC(=O)c1sc2nc3c(cc2c1N)CN(Cc1ccccc1)CC3`, the growth with HCT-15 colon is 18.2%; in the experiment on HT29 colon, 0.812% (active); with SNB-75 CNS it was -9.13% (active); with SNB-19 CNS it was 23%; with U251 CNS, 9.19% (active); in the experiment with PC-3 prostate, 31.8%. For the same compound, the growth is 19.4% in the experiment on SK-MEL-5 melanoma; 28.1% with UACC-62 melanoma; 30.9% in the experiment on LOX IMVI melanoma; 53.8% in the experiment on SK-MEL-28 melanoma; 25.5% in the experiment on SK-MEL-2 melanoma; 34.3% in the experiment with EKVX NSCLC. The growth in the experiment with SN12C renal was 28.1%; in the experiment on UO-31 renal, 48.2%; in the experiment with TK-10 renal, 49.8%; in the experiment with ACHN renal, 39.6%; in the experiment with A498 renal it was -8.85% (active); with CCRF-CEM leukemia it was 3.86% (active). Further, the figures for the growth in the experiment on MOLT-4 leukemia and with SR leukemia were 10.3% and 9.33% (active), respectively.

In the case of `Cc1[nH]c2ncnc(Oc3ccc(NC(=O)Nc4ccc(Cl)c(C(F)(F)F)c4)cc3)c2c1C`, the growth is 48.3% in the experiment on HCT-15 colon; 50.2% in the experiment on HT29 colon; 88.1% in the experiment with SNB-75 CNS; 73.4% with SNB-19 CNS; 52.5% with U251 CNS; 35% with PC-3 prostate. The growth in the experiment on SK-MEL-5 melanoma was 65.9%; in the experiment on UACC-62 melanoma, 55.8%; in the experiment on LOX IMVI melanoma it was 43.4%; in the experiment with SK-MEL-28 melanoma it was 59.7%; in the experiment on SK-MEL-2 melanoma it was 61.2%; in the experiment with EKVX NSCLC, 43%. The growth in the experiment on SN12C renal was 69%; in the experiment with UO-31 renal, 70.1%; with TK-10 renal it was 81.1%; in the experiment on ACHN renal, 39.9%; in the experiment on A498 renal it was 76%; with CCRF-CEM leukemia it was 24.1%. Further, the figures for the growth in the experiment with MOLT-4 leukemia and in the experiment with SR leukemia were 27.4% and 9.11% (active), respectively.

On to `CCOC(=O)c1cnn(-c2nc(-c3ccc(F)cc3)c(C#N)c(N3CCOCC3)n2)c1N`, for which the growth with HCT-15 colon is 101%; with HT29 colon it was 92%; with SNB-75 CNS, 82.2%; in the experiment on SNB-19 CNS, 95.1%; with U251 CNS, 95.3%; in the experiment on PC-3 prostate, 95.1%. The growth was 96.6% in the experiment with SK-MEL-5 melanoma; 90.8% in the experiment on UACC-62 melanoma; 106% with LOX IMVI melanoma; 111% with SK-MEL-28 melanoma; 90% with SK-MEL-2 melanoma; 92.9% in the experiment on EKVX NSCLC. Further, the growth in the experiment with SN12C renal is 93.9%; in the experiment on UO-31 renal, 74.1%; in the experiment on TK-10 renal, 64%; with ACHN renal, 95.7%; in the experiment on A498 renal, 71.3%; with CCRF-CEM leukemia, 92.8%. Moreover, the growth in the experiment on MOLT-4 leukemia is 90.4%; with SR leukemia, 81.9%.

As for `Cn1nc(C(F)(F)F)c(-c2cc(C(F)(F)F)cc(C(F)(F)F)c2)c1-c1ccc(OCc2ccc(Cl)cc2)cc1O`, the growth with HCT-15 colon is 7.5% (active); in the experiment on HT29 colon, 3.77% (active); in the experiment with SNB-75 CNS it was 4.92% (active); with SNB-19 CNS, 22.6%; in the experiment on U251 CNS it was 6.17% (active); with PC-3 prostate it was 10.7%. The growth in the experiment on SK-MEL-5 melanoma is -36.6% (active); in the experiment with UACC-62 melanoma it was 3.02% (active); with LOX IMVI melanoma it was 6.23% (active); in the experiment with SK-MEL-28 melanoma it was 28%; with SK-MEL-2 melanoma, -34% (active); in the experiment with EKVX NSCLC it was 7.7% (active). For the same compound, the growth in the experiment on SN12C renal was 7.93% (active); in the experiment on UO-31 renal, -1.27% (active); in the experiment with TK-10 renal it was 9.29% (active); in the experiment on ACHN renal, 7.22% (active); in the experiment on A498 renal, -26.9% (active); with CCRF-CEM leukemia it was 6.82% (active). The results for the growth in the experiment on MOLT-4 leukemia and in the experiment on SR leukemia were -11.7% (active) and -4.24% (active), respectively.

`COc1ccc2c(c1)OC13Oc4cc(OC)ccc4C=C1CCCCC3=C2`: the growth was 92.6% in the experiment on HCT-15 colon; 71.5% in the experiment on HT29 colon; 89.8% in the experiment on SNB-75 CNS; 106% in the experiment on SNB-19 CNS; 89.7% in the experiment on U251 CNS; 69.6% in the experiment on PC-3 prostate. The growth was 91.5% in the experiment on SK-MEL-5 melanoma; 89.4% with UACC-62 melanoma; 99.8% in the experiment with LOX IMVI melanoma; 111% in the experiment with SK-MEL-28 melanoma; 80.2% in the experiment with SK-MEL-2 melanoma; 88.8% in the experiment on EKVX NSCLC. Moreover, the growth in the experiment with SN12C renal is 93.6%; with UO-31 renal, 84.7%; in the experiment with TK-10 renal, 86.8%; in the experiment on ACHN renal, 104%; in the experiment on A498 renal, 98.2%; with CCRF-CEM leukemia, 80.9%. In addition, the growth in the experiment on MOLT-4 leukemia is 80.6%; with SR leukemia, 99%.
